Experimental findings from publication PMC11006913 are described below.

Where a chain is given by its changes, count along the chain named.

Experiment [1] concerns the target T1, NKX2-6 (Homo sapiens, UniProt A6NCS4 118-204).
T1 sequence: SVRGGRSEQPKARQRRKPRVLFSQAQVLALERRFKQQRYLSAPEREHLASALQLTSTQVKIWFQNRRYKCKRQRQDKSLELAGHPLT
Briefly: PBM; 200 nM protein, PBS. As to conditions: dsDNA, one strand shown.

Experiment [2] addresses T2, NKX2-6 (Homo sapiens, UniProt A6NCS4 118-204, F151L).
T2 sequence: T1 sequence with F34L
Briefly: PBM; 200 nM protein, PBS. As to conditions: dsDNA, one strand shown.

As for CCAGAATC, the binding signal was 9.71 upbm affinity estimate (log intensity, higher = more binding, comparable within an allelic series) in the experiment with NKX2-6 [1] and 9.51 upbm affinity estimate (log intensity, higher = more binding, comparable within an allelic series) in the experiment with NKX2-6 [2].

With ATGCCCTG, the binding signal is 9.6 upbm affinity estimate (log intensity, higher = more binding, comparable within an allelic series) in the experiment with NKX2-6 [1] and 9.34 upbm affinity estimate (log intensity, higher = more binding, comparable within an allelic series) with NKX2-6 [2].

In the case of GAAGAGCA, the binding signal is 11.4 upbm affinity estimate (log intensity, higher = more binding, comparable within an allelic series) in the experiment with NKX2-6 [1] and 9.71 upbm affinity estimate (log intensity, higher = more binding, comparable within an allelic series) in the experiment with NKX2-6 [2].

For the sequence CAGGGTCG, the binding signal with NKX2-6 [1] is 9.43 upbm affinity estimate (log intensity, higher = more binding, comparable within an allelic series); in the experiment with NKX2-6 [2], 9.26 upbm affinity estimate (log intensity, higher = more binding, comparable within an allelic series).

For AGTGGCTA, the binding signal was 11.9 upbm affinity estimate (log intensity, higher = more binding, comparable within an allelic series) with NKX2-6 [1] and 9.95 upbm affinity estimate (log intensity, higher = more binding, comparable within an allelic series) in the experiment with NKX2-6 [2].

Consider ATCACTCA, for which the binding signal was 12.1 upbm affinity estimate (log intensity, higher = more binding, comparable within an allelic series) with NKX2-6 [1] and 9.9 upbm affinity estimate (log intensity, higher = more binding, comparable within an allelic series) with NKX2-6 [2].

With ACCTCTCA, the binding signal with NKX2-6 [1] was 12 upbm affinity estimate (log intensity, higher = more binding, comparable within an allelic series); in the experiment with NKX2-6 [2], 9.82 upbm affinity estimate (log intensity, higher = more binding, comparable within an allelic series).

With CGTTTGCC, the binding signal with NKX2-6 [1] was 9.35 upbm affinity estimate (log intensity, higher = more binding, comparable within an allelic series); with NKX2-6 [2], 9.53 upbm affinity estimate (log intensity, higher = more binding, comparable within an allelic series).

On to CAGATCCC, for which the binding signal with NKX2-6 [1] is 9.68 upbm affinity estimate (log intensity, higher = more binding, comparable within an allelic series); with NKX2-6 [2], 9.49 upbm affinity estimate (log intensity, higher = more binding, comparable within an allelic series).

GCGTCGCA: the binding signal was 9.48 upbm affinity estimate (log intensity, higher = more binding, comparable within an allelic series) in the experiment with NKX2-6 [1] and 9.49 upbm affinity estimate (log intensity, higher = more binding, comparable within an allelic series) with NKX2-6 [2].

AAATACTC: the binding signal is 11.4 upbm affinity estimate (log intensity, higher = more binding, comparable within an allelic series) with NKX2-6 [1] and 9.88 upbm affinity estimate (log intensity, higher = more binding, comparable within an allelic series) in the experiment with NKX2-6 [2].

As to CACTCTGG, the binding signal is 11.6 upbm affinity estimate (log intensity, higher = more binding, comparable within an allelic series) in the experiment with NKX2-6 [1] and 9.66 upbm affinity estimate (log intensity, higher = more binding, comparable within an allelic series) with NKX2-6 [2].

With ACCCAGGC, the binding signal is 8.77 upbm affinity estimate (log intensity, higher = more binding, comparable within an allelic series) in the experiment with NKX2-6 [1] and 9.31 upbm affinity estimate (log intensity, higher = more binding, comparable within an allelic series) with NKX2-6 [2].

Turning to GGAAAGTA, the binding signal with NKX2-6 [1] was 11.2 upbm affinity estimate (log intensity, higher = more binding, comparable within an allelic series); in the experiment with NKX2-6 [2] it was 9.87 upbm affinity estimate (log intensity, higher = more binding, comparable within an allelic series).

In the case of ACCGGGGG, the binding signal with NKX2-6 [1] is 9.31 upbm affinity estimate (log intensity, higher = more binding, comparable within an allelic series); with NKX2-6 [2], 9.04 upbm affinity estimate (log intensity, higher = more binding, comparable within an allelic series).

Take CCGTAGCA: the binding signal is 9.41 upbm affinity estimate (log intensity, higher = more binding, comparable within an allelic series) with NKX2-6 [1] and 9.46 upbm affinity estimate (log intensity, higher = more binding, comparable within an allelic series) with NKX2-6 [2].

ACCGTTTG: the binding signal is 9.46 upbm affinity estimate (log intensity, higher = more binding, comparable within an allelic series) in the experiment with NKX2-6 [1] and 9.44 upbm affinity estimate (log intensity, higher = more binding, comparable within an allelic series) with NKX2-6 [2].

With GGCCCGTA, the binding signal in the experiment with NKX2-6 [1] is 9.15 upbm affinity estimate (log intensity, higher = more binding, comparable within an allelic series); with NKX2-6 [2] it was 9.45 upbm affinity estimate (log intensity, higher = more binding, comparable within an allelic series).

For the sequence GGCACAGA, the binding signal with NKX2-6 [1] was 9.3 upbm affinity estimate (log intensity, higher = more binding, comparable within an allelic series); in the experiment with NKX2-6 [2], 9.37 upbm affinity estimate (log intensity, higher = more binding, comparable within an allelic series).

With GTTCCACA, the binding signal with NKX2-6 [1] was 9.21 upbm affinity estimate (log intensity, higher = more binding, comparable within an allelic series); in the experiment with NKX2-6 [2] it was 9.42 upbm affinity estimate (log intensity, higher = more binding, comparable within an allelic series).

As to ACTTGACT, the binding signal in the experiment with NKX2-6 [1] is 12.4 upbm affinity estimate (log intensity, higher = more binding, comparable within an allelic series); in the experiment with NKX2-6 [2], 10.4 upbm affinity estimate (log intensity, higher = more binding, comparable within an allelic series).

Turning to CCTTAATC, the binding signal is 11.3 upbm affinity estimate (log intensity, higher = more binding, comparable within an allelic series) with NKX2-6 [1] and 9.82 upbm affinity estimate (log intensity, higher = more binding, comparable within an allelic series) in the experiment with NKX2-6 [2].

CACGGGTC: the binding signal with NKX2-6 [1] was 9.25 upbm affinity estimate (log intensity, higher = more binding, comparable within an allelic series); with NKX2-6 [2], 9.31 upbm affinity estimate (log intensity, higher = more binding, comparable within an allelic series).

On to GGTGCGAC, for which the binding signal was 9.44 upbm affinity estimate (log intensity, higher = more binding, comparable within an allelic series) in the experiment with NKX2-6 [1] and 9.43 upbm affinity estimate (log intensity, higher = more binding, comparable within an allelic series) in the experiment with NKX2-6 [2].

On to AGTGCCAC, for which the binding signal with NKX2-6 [1] was 11.6 upbm affinity estimate (log intensity, higher = more binding, comparable within an allelic series); with NKX2-6 [2], 9.9 upbm affinity estimate (log intensity, higher = more binding, comparable within an allelic series).

On to CCGCGCAC, for which the binding signal with NKX2-6 [1] was 9.44 upbm affinity estimate (log intensity, higher = more binding, comparable within an allelic series); with NKX2-6 [2] it was 9.51 upbm affinity estimate (log intensity, higher = more binding, comparable within an allelic series).

As to AAGGGTCA, the binding signal was 11.8 upbm affinity estimate (log intensity, higher = more binding, comparable within an allelic series) in the experiment with NKX2-6 [1] and 10 upbm affinity estimate (log intensity, higher = more binding, comparable within an allelic series) with NKX2-6 [2].

Consider CGTCCGTA, for which the binding signal was 9.42 upbm affinity estimate (log intensity, higher = more binding, comparable within an allelic series) in the experiment with NKX2-6 [1] and 9.44 upbm affinity estimate (log intensity, higher = more binding, comparable within an allelic series) with NKX2-6 [2].

With ATCTTCAC, the binding signal with NKX2-6 [1] is 11.1 upbm affinity estimate (log intensity, higher = more binding, comparable within an allelic series); with NKX2-6 [2], 9.83 upbm affinity estimate (log intensity, higher = more binding, comparable within an allelic series).

For the sequence ACTACTTA, the binding signal is 13.5 upbm affinity estimate (log intensity, higher = more binding, comparable within an allelic series) with NKX2-6 [1] and 10.5 upbm affinity estimate (log intensity, higher = more binding, comparable within an allelic series) in the experiment with NKX2-6 [2].
